From PubChem BioAssay
The source made the active and inactive calls.

Assays:
[1] = system: PRMT1 (protein arginine N-methyltransferase 1); test: PRMT1 binders on small-molecule microarrays, primary screen, biochemical, small-molecule microarray, 635 nm fluorescence (AID 1088); conditions: small-molecule microarray binding, higher = more signal;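 further: binding of Prmt1 protein to compounds spotted on small-molecule microarray slides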
[2] = yeast growth modulation, basal conditions, primary screen, YJM789 clinical isolate, OD600, 24 h (AID 1089);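 further: growth of clinical yeast isolate S. cerevisiae YJM 789 seeded 1000 cells per well; test concentration not given here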; conditions: S. cerevisiae YJM789 growth, higher = more signal, called active from +8 up or from −8 down
[3] = fission yeast growth modulation, primary screen, strain 972, OD600, 24 h, no modulator (AID 1090);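 further: basal condition with compound alone and no growth modifier present; test concentration not given here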; conditions: S. pombe 972 growth, higher = more signal, called active from +8 up or from −8 down
[4] = S. cerevisiae growth modulation with rapamycin, primary screen, strain BY4716, OD600, 96 h (AID 1091); conditions: higher = more signal, called active from +8 up or from −8 down; further: test concentration not given here
[5] = target: Torsin-1A-interacting protein 2 (Homo sapiens) (UniProt Q8NFQ8); test: LULL1 binders on small-molecule microarray, primary screen, cell lysate, human LULL1 lysate, 635/667 nm fluorescence (AID 1092); conditions: hLULL1 lysate binding, 635 nm fluorescence, higher = more signal;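 further: probe is lysate of COS7 cells overexpressing human LULL1; score merges per-feature 667 nm fluorescence with signal-to-noise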
[6] = E. coli growth modulation, two-sided OD650, primary screen, E. coli filamentation project, strain DRC41, 24 h (AID 1093); conditions: OD650, 24 h, higher = more signal, called active from +8 up or from −8 down;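 further: MC1000 strain lacking acrAB efflux and sulA so SOS filamentation is blocked; test concentration not given here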
[7] = small-molecule microarray binders of probe aLefty2, primary screen, biochemical, biotinylated probe, 635/667 nm fluorescence (AID 1094); conditions: higher = more signal;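 further: score merges spot fluorescence near 667 nm with spot signal-to-noise ratio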
[8] = system: Noggin (protein binding on small-molecule microarray); test: Noggin binders on small-molecule microarray, primary screen, biochemical, 635/667 nm fluorescence (AID 1095); conditions: 635 nm fluorescence, higher = more signal;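 further: score merges 667 nm feature fluorescence with signal to noise over triplicate slides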
[9] = target: Neurogenic locus notch homolog protein 3 (Homo sapiens) (UniProt Q9UM47); test: NOTCH3 binders on small-molecule microarray, primary screen, biochemical, 635/667 nm fluorescence (AID 1096); conditions: NOTCH3 binding, 635 nm fluorescence, higher = more signal
[10] = small-molecule microarray binders of probe aEGFR, primary screen, biochemical, biotinylated probe, 635/667 nm fluorescence (AID 1097); conditions: higher = more signal;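 further: probe is a biotinylated anti-EGFR antibody binding compounds printed on slides; score combines fluorescence near 667 nm and signal to noise of each spot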
[11] = system: Plasmodium falciparum Sir2 (PF13_0152, Sir2A); test: pfSir2 binders on small-molecule microarrays, primary screen, biochemical, small-molecule microarray, 635 nm fluorescence (AID 1098); conditions: small-molecule microarray binding, fluorescence 635 nm; higher = more signal;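 further: score merges spot fluorescence intensity with its signal-to-noise ratio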
[12] = small-molecule microarray binders of probe aDKK1, primary screen, biochemical, biotinylated probe, 635/667 nm fluorescence (AID 1099); conditions: higher = more signal;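 further: score merges 667nm spot fluorescence with signal to noise across triplicate slides; reference of the scale not given here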
[13] = small-molecule microarray binders of probe aCHRDL2, primary screen, biochemical, biotinylated probe, 635/667 nm fluorescence (AID 1100); conditions: higher = more signal
[14] = splicing luciferase reporter signal modulators, primary screen, spliceosome inhibition project, cell-based, HEK293, splice +/- reporter (AID 1101); conditions: luminescence, 24 h, higher = more signal, called active from +8 up or from −8 down;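 further: HEK293 cells carrying a splicing-competent luciferase reporter gene; test concentration not given here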
[15] = target: Fibroblast growth factor 10 (Homo sapiens) (UniProt O15520); test: FGF10 binders on small-molecule microarrays, primary screen, biochemical, small-molecule microarray, 635 nm fluorescence (AID 1102); conditions: FGF10 binding, fluorescence 635 nm, higher = more signal
[16] = system: glycogen synthase kinase-3 (GSK3A per assay name; protocol says GSK3B); test: GSK3 binders on small-molecule microarrays, primary screen, biochemical, small-molecule microarray, 635 nm fluorescence, GSK3A (AID 1103); conditions: small-molecule microarray binding, fluorescence 635 nm; higher = more signal; further: the record names both GSK3A and GSK3B
[17] = target: Epidermal growth factor receptor (Homo sapiens) (UniProt P00533); test: EGFR binders on small-molecule microarrays, primary screen, biochemical, small-molecule microarray, 635 nm fluorescence (AID 1104); conditions: EGFR binding, higher = more signal;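 further: score merges 667 nm emission intensity with spot signal to noise over triplicate slides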
[18] = target: Follistatin-related protein 3 (Homo sapiens) (UniProt O95633); test: FSTL3 binders on small-molecule microarrays, primary screen, biochemical, small-molecule microarray, 635 nm fluorescence (AID 1105); conditions: FSTL3 binding, higher = more signal;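 further: score merges emission near 667 nm and signal to noise per printed spot across three slides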
[19] = target: Dickkopf-related protein 1 (Homo sapiens) (UniProt O94907); test: DKK1 binders on small-molecule microarrays, primary screen, biochemical, small-molecule microarray, 635 nm fluorescence scan (AID 1106); conditions: DKK1 binding, higher = more signal;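 further: score merges emission near 667 nm with signal to noise over three replicate slides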
[20] = system: Inhibin beta A chain (activin A); test: INHBA (activin A) binders on microarrays, primary screen, biochemical, small-molecule microarray, 635 nm fluorescence scan (AID 1107); conditions: small-molecule microarray binding, higher = more signal;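 further: mouse activin A protein probed at 4.33 µg/mL on printed slides; score merges bound-protein fluorescence near 667 nm with spot signal-to-noise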

Fibroblast growth factor 10 (Homo sapiens), sequence (O15520 whole entry, looked up): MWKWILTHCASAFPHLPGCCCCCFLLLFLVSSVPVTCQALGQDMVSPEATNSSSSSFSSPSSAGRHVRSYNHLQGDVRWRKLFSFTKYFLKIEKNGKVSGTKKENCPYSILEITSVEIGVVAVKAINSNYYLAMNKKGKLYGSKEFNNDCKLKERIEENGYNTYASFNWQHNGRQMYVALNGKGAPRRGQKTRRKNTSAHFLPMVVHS
Neurogenic locus notch homolog protein 3 (Homo sapiens), sequence (Q9UM47 whole entry, looked up): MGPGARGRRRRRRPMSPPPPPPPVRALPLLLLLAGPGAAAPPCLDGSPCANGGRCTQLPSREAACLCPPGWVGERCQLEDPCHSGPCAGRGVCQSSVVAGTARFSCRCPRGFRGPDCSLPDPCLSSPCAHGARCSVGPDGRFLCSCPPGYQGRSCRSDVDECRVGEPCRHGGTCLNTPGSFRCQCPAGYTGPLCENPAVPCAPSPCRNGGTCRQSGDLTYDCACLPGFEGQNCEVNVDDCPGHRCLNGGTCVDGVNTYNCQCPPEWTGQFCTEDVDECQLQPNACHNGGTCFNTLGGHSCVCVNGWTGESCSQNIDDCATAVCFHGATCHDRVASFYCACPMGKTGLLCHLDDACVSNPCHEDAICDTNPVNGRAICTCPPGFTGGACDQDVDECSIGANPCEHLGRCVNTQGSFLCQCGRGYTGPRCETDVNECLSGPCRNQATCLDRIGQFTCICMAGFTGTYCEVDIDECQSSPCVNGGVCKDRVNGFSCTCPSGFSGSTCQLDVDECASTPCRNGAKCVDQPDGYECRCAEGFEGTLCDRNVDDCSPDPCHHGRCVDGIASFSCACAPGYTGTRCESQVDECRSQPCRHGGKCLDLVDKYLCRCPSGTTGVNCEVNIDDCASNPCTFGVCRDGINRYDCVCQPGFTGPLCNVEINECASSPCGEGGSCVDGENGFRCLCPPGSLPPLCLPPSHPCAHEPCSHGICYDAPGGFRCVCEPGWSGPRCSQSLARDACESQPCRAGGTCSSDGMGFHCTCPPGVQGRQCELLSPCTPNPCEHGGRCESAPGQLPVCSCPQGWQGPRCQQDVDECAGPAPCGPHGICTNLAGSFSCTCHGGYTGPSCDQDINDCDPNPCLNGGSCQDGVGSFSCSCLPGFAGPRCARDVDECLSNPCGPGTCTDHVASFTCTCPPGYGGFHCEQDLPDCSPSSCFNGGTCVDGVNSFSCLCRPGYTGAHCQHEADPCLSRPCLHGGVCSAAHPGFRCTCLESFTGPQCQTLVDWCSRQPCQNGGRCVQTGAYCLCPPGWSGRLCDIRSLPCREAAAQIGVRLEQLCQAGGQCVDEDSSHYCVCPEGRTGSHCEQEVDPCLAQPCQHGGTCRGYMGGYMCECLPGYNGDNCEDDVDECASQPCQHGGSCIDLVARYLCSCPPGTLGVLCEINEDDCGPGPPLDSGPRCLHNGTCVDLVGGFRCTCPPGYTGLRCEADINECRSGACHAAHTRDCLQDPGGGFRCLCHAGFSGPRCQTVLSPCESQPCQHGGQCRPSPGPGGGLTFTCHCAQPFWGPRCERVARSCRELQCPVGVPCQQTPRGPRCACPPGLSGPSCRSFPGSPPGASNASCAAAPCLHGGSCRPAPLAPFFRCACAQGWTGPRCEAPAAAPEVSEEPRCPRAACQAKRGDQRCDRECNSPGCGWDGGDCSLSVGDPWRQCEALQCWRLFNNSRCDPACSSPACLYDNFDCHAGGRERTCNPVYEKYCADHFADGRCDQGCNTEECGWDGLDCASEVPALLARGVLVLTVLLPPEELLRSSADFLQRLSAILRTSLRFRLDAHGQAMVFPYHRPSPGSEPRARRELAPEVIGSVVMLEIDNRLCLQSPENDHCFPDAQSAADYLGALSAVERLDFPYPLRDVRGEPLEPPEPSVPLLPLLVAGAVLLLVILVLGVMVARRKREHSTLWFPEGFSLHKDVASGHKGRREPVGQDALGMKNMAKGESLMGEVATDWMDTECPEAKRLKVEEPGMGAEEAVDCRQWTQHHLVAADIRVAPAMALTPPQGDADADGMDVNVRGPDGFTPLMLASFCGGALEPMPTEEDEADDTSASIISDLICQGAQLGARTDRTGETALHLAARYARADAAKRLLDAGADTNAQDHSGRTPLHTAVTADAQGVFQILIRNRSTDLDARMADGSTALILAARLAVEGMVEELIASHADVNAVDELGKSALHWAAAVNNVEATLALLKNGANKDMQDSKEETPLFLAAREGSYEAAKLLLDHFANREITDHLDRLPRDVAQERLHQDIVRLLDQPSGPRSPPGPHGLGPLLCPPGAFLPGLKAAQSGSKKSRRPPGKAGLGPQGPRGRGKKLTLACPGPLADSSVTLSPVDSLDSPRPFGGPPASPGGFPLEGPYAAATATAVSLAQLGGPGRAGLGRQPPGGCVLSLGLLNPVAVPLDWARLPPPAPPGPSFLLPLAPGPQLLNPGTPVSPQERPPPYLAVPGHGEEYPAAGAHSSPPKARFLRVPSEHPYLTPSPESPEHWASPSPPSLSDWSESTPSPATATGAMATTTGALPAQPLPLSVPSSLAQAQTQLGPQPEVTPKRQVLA
Follistatin-related protein 3 (Homo sapiens), sequence (O95633 whole entry, looked up): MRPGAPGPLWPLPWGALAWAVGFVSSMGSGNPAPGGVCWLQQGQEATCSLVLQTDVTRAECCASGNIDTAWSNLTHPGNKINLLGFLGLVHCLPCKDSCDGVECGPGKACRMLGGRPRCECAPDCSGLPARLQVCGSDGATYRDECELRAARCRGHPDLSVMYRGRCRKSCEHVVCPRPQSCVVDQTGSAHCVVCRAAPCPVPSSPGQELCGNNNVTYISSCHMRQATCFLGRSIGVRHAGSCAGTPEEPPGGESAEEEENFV
Torsin-1A-interacting protein 2 (Homo sapiens), sequence (Q8NFQ8 whole entry, looked up): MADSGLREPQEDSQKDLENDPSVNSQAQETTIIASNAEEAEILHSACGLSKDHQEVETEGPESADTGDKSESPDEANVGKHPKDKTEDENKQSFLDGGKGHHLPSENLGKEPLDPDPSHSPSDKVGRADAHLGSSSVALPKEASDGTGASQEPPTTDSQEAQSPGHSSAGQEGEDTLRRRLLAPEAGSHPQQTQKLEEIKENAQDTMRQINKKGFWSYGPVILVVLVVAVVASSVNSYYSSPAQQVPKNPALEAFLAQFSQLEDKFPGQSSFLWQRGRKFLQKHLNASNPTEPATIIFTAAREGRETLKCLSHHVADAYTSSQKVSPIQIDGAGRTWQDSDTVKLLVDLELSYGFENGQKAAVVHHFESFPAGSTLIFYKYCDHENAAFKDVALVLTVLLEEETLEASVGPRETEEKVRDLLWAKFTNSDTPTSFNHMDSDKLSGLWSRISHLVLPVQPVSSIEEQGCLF
Dickkopf-related protein 1 (Homo sapiens), sequence (O94907 whole entry, looked up): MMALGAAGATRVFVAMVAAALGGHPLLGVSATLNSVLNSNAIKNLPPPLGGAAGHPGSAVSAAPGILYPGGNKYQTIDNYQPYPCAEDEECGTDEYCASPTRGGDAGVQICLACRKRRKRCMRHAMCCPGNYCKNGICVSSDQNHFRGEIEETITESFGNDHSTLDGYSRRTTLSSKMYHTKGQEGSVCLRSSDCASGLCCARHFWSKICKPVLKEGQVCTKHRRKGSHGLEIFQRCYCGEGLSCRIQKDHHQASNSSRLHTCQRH
Epidermal growth factor receptor (Homo sapiens), sequence (P00533 whole entry, looked up): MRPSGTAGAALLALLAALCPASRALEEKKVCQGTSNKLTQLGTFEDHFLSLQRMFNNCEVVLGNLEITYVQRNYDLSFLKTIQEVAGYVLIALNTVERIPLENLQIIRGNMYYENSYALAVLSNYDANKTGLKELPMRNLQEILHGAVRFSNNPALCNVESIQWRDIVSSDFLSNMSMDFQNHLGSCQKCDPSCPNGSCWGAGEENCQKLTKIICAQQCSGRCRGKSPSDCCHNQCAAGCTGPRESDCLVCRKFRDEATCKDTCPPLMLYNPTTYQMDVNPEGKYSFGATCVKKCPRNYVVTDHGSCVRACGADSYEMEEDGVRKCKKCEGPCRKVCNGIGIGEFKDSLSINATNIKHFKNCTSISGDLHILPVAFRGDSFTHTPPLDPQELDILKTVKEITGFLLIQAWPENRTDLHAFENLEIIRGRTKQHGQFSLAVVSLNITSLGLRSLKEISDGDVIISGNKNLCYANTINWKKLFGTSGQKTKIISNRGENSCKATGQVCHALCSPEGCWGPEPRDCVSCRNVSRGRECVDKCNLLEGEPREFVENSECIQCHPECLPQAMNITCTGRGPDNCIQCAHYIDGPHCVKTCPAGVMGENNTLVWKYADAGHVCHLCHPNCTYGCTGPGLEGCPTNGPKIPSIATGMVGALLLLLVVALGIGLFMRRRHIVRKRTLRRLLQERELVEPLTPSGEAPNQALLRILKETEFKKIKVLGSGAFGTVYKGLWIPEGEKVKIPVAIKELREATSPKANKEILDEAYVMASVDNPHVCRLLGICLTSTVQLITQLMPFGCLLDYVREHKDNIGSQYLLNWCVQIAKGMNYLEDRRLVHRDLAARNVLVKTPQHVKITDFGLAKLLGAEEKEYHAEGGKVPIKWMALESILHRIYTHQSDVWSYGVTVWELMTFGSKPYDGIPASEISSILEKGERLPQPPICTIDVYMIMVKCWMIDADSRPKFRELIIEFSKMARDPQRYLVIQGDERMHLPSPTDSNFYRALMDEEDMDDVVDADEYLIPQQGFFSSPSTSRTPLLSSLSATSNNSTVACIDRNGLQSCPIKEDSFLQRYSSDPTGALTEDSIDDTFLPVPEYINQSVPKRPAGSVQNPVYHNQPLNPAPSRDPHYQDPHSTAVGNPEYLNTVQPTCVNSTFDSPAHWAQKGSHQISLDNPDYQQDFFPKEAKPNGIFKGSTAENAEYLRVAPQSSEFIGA

COCCCNC(=O)[C@@H]1c2ccccc2C(=O)N(CC23CC4CC(CC(C4)C2)C3)[C@H]1c1ccc(CO)cc1
composite z-score [1]: 1.49 | z-score [2]: 0.4 (inactive) | z-score [3]: -1.02 (inactive) | z-score [4]: 0.182 (inactive) | composite z-score [5]: 1.56 | z-score [6]: -0.494 (inactive) | composite z-score [7]: 0.242 | composite z-score [8]: 0.39 | composite z-score [9]: 0.588 | composite z-score [10]: 0.135 | composite z-score [11]: 0.0881 | composite z-score [12]: 0.884 | composite z-score [13]: 0.97 | z-score [14]: -1.1 (inactive) | composite z-score [15]: 0.37 | composite z-score [16]: 0.623 | composite z-score [17]: 0.215 | composite z-score [18]: 0.296 | composite z-score [19]: 0.427 | composite z-score [20]: 0.911

C=CCC1=C[C@H]2[C@H]([C@@H]3C=C[C@]2(CC=C)C(=O)[C@]32CO2)[C@@]2(CO2)C1=O
composite z-score [1]: 0.388 | z-score [2]: 0.683 (inactive) | z-score [3]: -21.2 (active) | z-score [4]: -4.1 (inactive) | composite z-score [5]: 0.756 | z-score [6]: 2.54 (inactive) | composite z-score [7]: 0.233 | composite z-score [8]: 1.65 | composite z-score [9]: 0.183 | composite z-score [10]: 0.148 | composite z-score [11]: 1.29 | composite z-score [12]: -0.354 | composite z-score [13]: -0.69 | z-score [14]: -0.414 (inactive) | composite z-score [15]: 1.14 | composite z-score [16]: -0.0104 | composite z-score [17]: 1.58 | composite z-score [18]: 1.31 | composite z-score [19]: 1.8 | composite z-score [20]: 1.9

C/C(=N\O)C(=O)NCCCCCNC(=O)OCc1ccccc1
composite z-score [1]: -0.214 | z-score [2]: -0.286 (inactive) | z-score [3]: -0.966 (inactive) | z-score [4]: -1.27 (inactive) | composite z-score [5]: 0.63 | z-score [6]: 2.03 (inactive) | composite z-score [7]: -0.0741 | composite z-score [8]: 0.65 | composite z-score [9]: 0.996 | composite z-score [10]: 0.0221 | composite z-score [11]: 0.807 | composite z-score [12]: -0.186 | composite z-score [13]: -0.472 | z-score [14]: -0.508 (inactive) | composite z-score [15]: 0.554 | composite z-score [16]: 0.777 | composite z-score [17]: 0.479 | composite z-score [18]: 1.03 | composite z-score [19]: 0.497 | composite z-score [20]: 0.102

Cc1ccc(S[C@]2(C(=O)NCCN3CCOCC3)CC(=O)N(C3Cc4ccccc4C3)[C@@H]2c2ccc(CO)cc2I)cc1
composite z-score [1]: 1.01 | z-score [2]: -2.08 (inactive) | z-score [3]: -5.05 (inactive) | z-score [4]: 0.401 (inactive) | composite z-score [5]: 1.96 | z-score [6]: 1.75 (inactive) | composite z-score [7]: 0.366 | composite z-score [8]: -1.62 | composite z-score [9]: -0.484 | composite z-score [10]: -0.204 | composite z-score [11]: 1.84 | composite z-score [12]: 0.696 | composite z-score [13]: 1.18 | z-score [14]: -1.16 (inactive) | composite z-score [15]: -0.303 | composite z-score [16]: -0.909 | composite z-score [17]: -1.65 | composite z-score [18]: -0.359 | composite z-score [19]: -0.408 | composite z-score [20]: 0.72

C=CC[C@]1(C(=O)O)N=C(c2ccc(OCCCO)cc2)O[C@H]1c1ccccc1N=[N+]=[N-]
composite z-score [1]: -0.417 | z-score [2]: 0.942 (inactive) | z-score [3]: -0.155 (inactive) | z-score [4]: -0.336 (inactive) | composite z-score [5]: 2.62 | z-score [6]: 1.32 (inactive) | composite z-score [7]: 0.0313 | composite z-score [8]: -0.491 | composite z-score [9]: -0.33 | composite z-score [10]: -0.0059 | composite z-score [11]: 1.75 | composite z-score [12]: 0.623 | composite z-score [13]: 1.05 | z-score [14]: -0.627 (inactive) | composite z-score [15]: -0.103 | composite z-score [16]: -0.335 | composite z-score [17]: -0.18 | composite z-score [18]: -0.214 | composite z-score [19]: -0.651 | composite z-score [20]: 1.43

O=C(NCc1ccccc1)[C@@]1(CCS(=O)(=O)c2ccccc2)COC(c2ccc(OCCCO)cc2)=N1
composite z-score [1]: 1.53 | z-score [2]: -0.53 (inactive) | z-score [3]: -0.111 (inactive) | z-score [4]: 31.5 (active) | composite z-score [5]: 3.6 | z-score [6]: 2.12 (inactive) | composite z-score [7]: 0.167 | composite z-score [8]: 0.16 | composite z-score [9]: 1.13 | composite z-score [10]: 0.0033 | composite z-score [11]: 1.41 | composite z-score [12]: 0.933 | composite z-score [13]: 1.47 | z-score [14]: -0.969 (inactive) | composite z-score [15]: 0.748 | composite z-score [16]: 1.08 | composite z-score [17]: -0.166 | composite z-score [18]: 0.23 | composite z-score [19]: -0.594 | composite z-score [20]: 0.807

C=C[C@H](OC)[C@@H](OC(=O)Nc1ccc(SC)cc1)c1ccc(O)c(F)c1
composite z-score [1]: 1.22 | z-score [2]: -1.83 (inactive) | z-score [3]: -1.68 (inactive) | z-score [4]: 0.887 (inactive) | composite z-score [5]: 2.96 | z-score [6]: 1.48 (inactive) | composite z-score [7]: -0.0174 | composite z-score [8]: -0.0413 | composite z-score [9]: 0.134 | composite z-score [10]: -0.12 | composite z-score [11]: 1.03 | composite z-score [12]: -0.145 | composite z-score [13]: 0.0453 | z-score [14]: -1.97 (inactive) | composite z-score [15]: 1.01 | composite z-score [16]: 0.0309 | composite z-score [17]: -0.133 | composite z-score [18]: 0.264 | composite z-score [19]: -0.39 | composite z-score [20]: -0.433

O=C(CS)NCCCCCNC(=O)[C@H]1C[C@H]2C(=O)N3CCC[C@H]3C(=O)N2[C@H]1c1ccc(O)cc1
composite z-score [1]: -0.183 | z-score [2]: -0.0414 (inactive) | z-score [3]: -1.25 (inactive) | z-score [4]: 0.0236 (inactive) | composite z-score [5]: 0.0874 | z-score [6]: 1.62 (inactive) | composite z-score [7]: -0.0961 | composite z-score [8]: 0.0529 | composite z-score [9]: -1.17 | composite z-score [10]: -0.184 | composite z-score [11]: 0.203 | composite z-score [12]: -0.18 | composite z-score [13]: -0.196 | z-score [14]: -1.45 (inactive) | composite z-score [15]: -0.0763 | composite z-score [16]: -1.07 | composite z-score [17]: 0.392 | composite z-score [18]: -0.47 | composite z-score [19]: 0.844 | composite z-score [20]: 0.594

COc1cc2c(cc1OC)CN(C(=O)[C@H]1[C@@H]3C(=O)O[C@@H](c4ccccc4)[C@@H](c4ccccc4)N3[C@@H](c3ccccc3OCCO)[C@]13C(=O)Nc1ccc(C#CC4(O)CCCCCC4)cc13)CC2
composite z-score [1]: 1.55 | z-score [2]: 1.71 (inactive) | z-score [3]: 0.519 (inactive) | z-score [4]: 4.28 (inactive) | composite z-score [5]: 2.83 | z-score [6]: 2.54 (inactive) | composite z-score [7]: 0.0028 | composite z-score [8]: 1.19 | composite z-score [9]: 1.11 | composite z-score [10]: 0.0965 | composite z-score [11]: 1.6 | composite z-score [12]: 0.329 | composite z-score [13]: 0.453 | z-score [14]: -1.16 (inactive) | composite z-score [15]: 1.06 | composite z-score [16]: 1.3 | composite z-score [17]: 0.525 | composite z-score [18]: 0.564 | composite z-score [19]: 0.693 | composite z-score [20]: 0.113

CCCC=C(CCC)[C@@H](NS(=O)(=O)c1ccc(-c2ccccc2)cc1)c1ccc(C(=O)OC)cc1
composite z-score [1]: 0.266 | z-score [2]: 0.282 (inactive) | z-score [3]: -1.51 (inactive) | z-score [4]: 0.284 (inactive) | composite z-score [5]: 1.76 | z-score [6]: -1.9 (inactive) | composite z-score [7]: -0.119 | composite z-score [8]: -0.666 | composite z-score [9]: -0.616 | composite z-score [10]: -0.059 | composite z-score [11]: -0.127 | composite z-score [12]: 0.224 | composite z-score [13]: 0.516 | z-score [14]: -2.72 (inactive) | composite z-score [15]: -0.632 | composite z-score [16]: -0.84 | composite z-score [17]: -0.243 | composite z-score [18]: -0.875 | composite z-score [19]: -0.422 | composite z-score [20]: 0.573
